# Source: PubChem BioAssay AID1508600 (Functional Genomics Laboratory (NCATS/FGL), 2020)
# Screen size: about 53,000 sequences; about 3,700 (7%) were called active.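 How the source made its calls: active means gene knockdowns whose robust z-score for IL-1 alpha signal is at least 2 or at most -2, so actives lie on both sides; inactive means the rest.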 The entries come from a sample that favours actives as a whole.
# Test: Components of the Cytosolic LPS Sensing Pathway: Gene Identification via Genome-wide siRNA Screen;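 further: robust z of the log signal after scaling to non-targeting control siRNA wells of the plate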
# Details: RAW264.7 macrophages, IL-1a HTRF, actives lie on both sides, screened at 100 nM (by protocol), cells primed 5 h with Pam3CSK4 first
# Outline: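 RAW264.7 mouse macrophages reverse-transfected with single siRNAs (100 nM final) for 48h, primed with Pam3CSK4 for 5 hours, then transfected with LipidA for 24 hour. Supernatant IL-1a read by HTRF; values normalized to negative-control median, log-transformed robust z-scores.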
row,Sequence,z-score
1,GGUAAGUUAAAUGAUGACATT against Ccdc148,-0.896 (inactive)
2,GGAACAAGUGUCUGACAGUTT against Emc3,1.82 (inactive)
3,GGGCAUGCAAUGUUCAUGCTT against Rho,0.095 (inactive)
4,GGUCAUACUCUAAUCGGACTT against Ctss,0.672 (inactive)
5,GCUUACCAGAUUGUAUGUATT against Mrgpra1,0.533 (inactive)
6,GGACAACACCCUGAUGAUATT against Vmn1r208,-1.07 (inactive)
7,GGAUACCUAGUUCUUAGUUTT against Mageb18,0.151 (inactive)
8,CGAAGUGACAAUAAAUCAGTT against Snapc5,-0.0661 (inactive)
9,GGCAAACCUGCUUCUGCUATT against Prss52,-1.27 (inactive)
10,GCUUGUGCUGAAUUACACCTT against Vps35,2.11 (active)
11,GUAAAAUGUUCACUAAAGCTT against Olfr1248,-1.14 (inactive)
12,GCUUACUUUGGAACACAAATT against Tex18,1.22 (inactive)
13,GGUGAAGAAAGCACUAGUUTT against Olfr979,-0.873 (inactive)
14,GUCACUAUUAAGACACUUATT against Nudcd3,0.157 (inactive)
15,GCAAGGUCAAUCAAUCGUATT against Taar1,0.548 (inactive)
16,GCUUGAUCGCUUUCAACUCTT against Coro7,0.734 (inactive)
17,GCUGCACUUGAAAUCCGAGTT against Atg2b,1.49 (inactive)
18,GGACAGACUGAUUAAGAAATT against Paqr8,-0.569 (inactive)
19,GGUUUGCAUAUCUCACCCUTT against Sirt6,-2.38 (active)
20,GGGCUCUACAGUUUUUAAUTT against Atp5g3,1.31 (inactive)
21,GCCGUGUUCAUGAAUAAACTT against Glce,-0.392 (inactive)
22,GGCAAAGGACUUCAUGGCUTT against B4galt4,-1.42 (inactive)
23,CCUUGUUGUGACAAGCUUUTT against Rchy1,-0.362 (inactive)

row,Sequence,z-score
1,GGGAUUUAGCACAAGAUACTT against Brinp3,0.606 (inactive)
2,GGUCCAAUGGAUUUUGUUUTT against Pxdc1,2.06 (active)
3,GGGCAAGAACUACAUCUGCTT against Wdr18,-0.288 (inactive)
4,GGGCGACACAAGGUUUUUGTT against Kif3a,2.61 (active)
5,GGGUCCAGUAUCCAUCAAATT against Sf3a1,-2.7 (active)
6,GGAGAAUAUGUCGUCAUGATT against Gabra3,-1.09 (inactive)
7,GGCAUGUUUCUUGACUUAATT against Coil,0.122 (inactive)
8,GGAUACAGUUAAGAGAUAUTT against Xpr1,-1.34 (inactive)
9,GGACUUUGAGAAAGCAUUCTT against Pck1,-2.03 (active)
10,GGAGCUCAAGAACAGGAUGTT against Clec3b,-0.0394 (inactive)
11,GCUGUUUAUCUAGCUGUUATT against Mmp8,0.782 (inactive)
12,GGUAUGUUUUAUCUUGACATT against Olfr851,0.269 (inactive)
13,GGCUGUUCAAAGUGACCCUTT against Hbp1,-3.11 (active)
14,CGGUGGCAAAAUGAGAAGUTT against Cd79a,-0.142 (inactive)
15,CCAACCUAAACAAUGCAUUTT against Actn4,-0.431 (inactive)
16,GGCAAGAGUGAAUUUAAGATT against Nt5e,-0.292 (inactive)
17,GCCAUUAAUCUCACAUGUATT against Crebrf,1.39 (inactive)
18,GGAAAGUUGGACCUUCUGATT against Adamts6,2.35 (active)
19,GGAUUAUAUGCCAAGUGAUTT against Phyh,0.179 (inactive)
20,CGCAGAACGUGAACACCAATT against Smad3,-2.47 (active)
21,GCCAGUCAUGCCUAUUUUCTT against Zmym6,-0.528 (inactive)
22,GGAACCAAUCGGGAUUUUGTT against B330016D10Rik,0.179 (inactive)
23,GCUAUUGGGUAGAUUGAUATT against Baat,0.251 (inactive)

row,Sequence,z-score
1,CCGAAGCAUGAAGAAUCUATT against Tubd1,0.544 (inactive)
2,GGAAUGGAUCCUGAUGAUATT against Spcs2,-0.877 (inactive)
3,CCAAGGUGCUGUUGGUAUATT against Ssr2,0.248 (inactive)
4,GGACUUCAAGGAUAGUGAGTT against Osm,-1.13 (inactive)
5,GGCCACUUGCCUAUUGUGATT against Anxa6,-0.343 (inactive)
6,GCCGAUGAUGAGAAACGACTT against Cd2,-0.279 (inactive)
7,CGAUGACGGGAAAUAAUUUTT against Snx4,-0.663 (inactive)
8,GGCCUCAAUGCAGUAUCAATT against Shisal2b,0.773 (inactive)
9,GGAUUUGGCUAUAUCAACATT against Rfc2,-1.56 (inactive)
10,GCGGUGAUGAGAGAAACCATT against Zfp617,0.872 (inactive)
11,GGAGAGCCUUAUUCAUCGCTT against H2-DMb2,-0.0566 (inactive)
12,CCUCCACAUUUAUUUGCUATT against Mbtd1,1.23 (inactive)
13,GGAACUCCUCAAACGAAGGTT against Bmp3,0.553 (inactive)
14,GCACGAUGUCUCAGCUCUATT against Nipal3,-2.89 (active)
15,GGACAUUGAGUCAAAAAUCTT against Slc19a2,-0.966 (inactive)
16,CCCGGAGCUUGAAUUACUGTT against Usp7,2.36 (active)
17,CCAAAACCUCAUGCUGAAATT against Zfp758,0.396 (inactive)
18,GCAAUAGUGAGCACGCCAGTT against Col18a1,0.307 (inactive)
19,GGCCAUUCUGGAAACUCCATT against Foxp4,-0.0644 (inactive)
20,CCGCAGUUGUCUUUCAAGATT against Dcaf1,0.724 (inactive)
21,GGAAACCAACUUCAGCCUGTT against Gfra1,-0.0125 (inactive)
22,GCACGGCGAAAAAAUCUUCTT against Katnal2,-0.167 (inactive)
23,CGAUGACGAUGCCUAACCATT against Dgkeos,-2.34 (active)
